# In all, about 200,000 compounds went through this assay and about 15 (0.007%) were called active. The sample as a whole holds a higher share of actives than the screen did. Values without a mark were called inactive. Cut-off read from the data, not from the text of the source: active = displacement above about 50%; inactive = the rest.
# Biological target: E3 ubiquitin-protein ligase XIAP (Homo sapiens) (UniProt P98170)
# Assay: small molecules displacing peptide from XIAP – biochemical, IAP family, fluorescence polarization (AID 1018)
# Details: XIAP BIR domain, at 20 µM, active compounds read high
# Chain of E3 ubiquitin-protein ligase XIAP (Homo sapiens) (P98170 whole entry, looked up): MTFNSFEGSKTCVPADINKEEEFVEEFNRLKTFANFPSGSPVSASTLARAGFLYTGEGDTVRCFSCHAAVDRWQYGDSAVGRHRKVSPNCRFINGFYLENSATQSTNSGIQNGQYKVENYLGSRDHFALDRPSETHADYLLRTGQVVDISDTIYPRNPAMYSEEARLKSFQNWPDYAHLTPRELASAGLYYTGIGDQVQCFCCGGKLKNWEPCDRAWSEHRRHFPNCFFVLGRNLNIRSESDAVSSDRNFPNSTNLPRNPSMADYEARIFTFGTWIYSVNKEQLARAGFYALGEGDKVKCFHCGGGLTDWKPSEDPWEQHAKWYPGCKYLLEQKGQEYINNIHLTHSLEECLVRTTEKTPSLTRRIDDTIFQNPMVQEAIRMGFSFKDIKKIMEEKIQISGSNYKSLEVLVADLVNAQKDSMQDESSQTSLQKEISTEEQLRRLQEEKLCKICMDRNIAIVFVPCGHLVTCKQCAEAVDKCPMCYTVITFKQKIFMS
row,SMILES,displacement
1,CCCc1nc(NCc2ccc3c(c2)OCO3)c2nnn(Cc3ccccc3Cl)c2n1,51.1% (active)
2,O=c1c(Cc2ccc(F)cc2)c(O)ccn1CCc1ccccn1,-4.4%
3,Cc1c(C(=O)C(=O)NCC2CCCO2)c2ccccc2n1C (stereo not given),-2.9%
4,CCCOC(=O)/C(=C\C=C\c1ccco1)NC(=O)c1ccccc1,-0.1%
5,CC(=O)Nc1ccc(NC(=O)C(C)c2cccc(C(=O)c3ccccc3)c2)cc1 (stereo not given),2.4%
6,Cc1ccc(CNC(=O)Cn2cc(C(F)(F)F)ccc2=O)cc1,-2.9%
7,CN(C)C(CNC(=O)Cc1cccc(C(F)(F)F)c1)c1ccco1 (stereo not given),-10.8%
8,Cc1ccc(NC(=O)COC(=O)c2ccc3c(c2)NC(=O)C2CCCN32)cc1 (stereo not given),-1.5%
9,O=C(CN1CCc2ccccc2C1)Nc1ccc(F)cc1F,-0.5%
10,COC(=O)c1cc2c(-c3ccccc3)c(C)c3ccccn3c-2c1C(=O)OC,26%
11,CCC(C)NC(=O)Cc1c(OC)ccc2cc(Br)ccc12 (stereo not given),-4.6%
12,CCC(C)(C(=O)NC1CCCC1)N(Cc1cccs1)C(=O)c1ccc2c(c1)OCO2 (stereo not given),-5.3%
13,COc1ccc(NC(=O)CSc2nnc(NC(=O)c3ccccc3C(=O)O)s2)cc1,-4.3%
14,CSc1nnc(-c2cccs2)n1-c1ccccc1,0.8%
15,COCCNC(=O)CCSCc1ccccc1F,-1.3%
16,C=CCSc1nnc(-c2ccccc2NC(=O)CC)c(=O)[nH]1,-1.1%
17,CC(=O)Nc1cc(C)c(S(C)(=O)=O)c(C)c1,-8.9%
18,CCOC(=O)c1c(-c2ccccc2)oc2ccc(O)c(CN3CCN(C)CC3)c12,-5.2%
19,O=C(COC(=O)c1cccc(S(=O)(=O)N2CCc3ccccc32)c1)Nc1ccc(Cl)cn1,-4.3%
20,O=C(O)C(Cc1ccccc1)N1Cc2ccccc2C1=O (stereo not given),-8.8%
21,CCCCOC(=O)Nc1ccc(OC)cc1S(=O)(=O)N1CCOCC1,58.7% (active)
22,O=C(COc1ccccc1)Nc1ccncc1,-2.7%
23,c1ccc(Cn2nnc3c(NCc4ccc5c(c4)OCO5)nc(C4CC4)nc32)cc1,-10.8%
24,CC1=C(C(=O)Nc2ccccc2)C(c2ccccc2[N+](=O)[O-])NC(=O)N1 (stereo not given),-1.5%
25,CC(C)Oc1cccc(C(=O)C2CCCN(Cc3ccc4nonc4c3)C2)c1 (stereo not given),-5.9%
